The values below come from PubChem BioAssay (EPA / NIEHS).

The nature of assay [1]: ATG_CRE_CIS: Attagene CIS-FACTORIAL HepG2 Assay for human cAMP Responsive Element (CRE) binding protein 3 (AID 2282926). As to conditions: HepG2 CRE cis-reporter, Attagene multiplexed mRNA; actives raise or lower the signal. In a few lines:
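Readout: fluorescently labelled reporter transcripts resolved by capillary electrophoresis after RT-PCR, taken 24 h post-dosing in transfected HepG2. Endogenous transcription factor activity drives each cis-element reporter; gain or loss of signal fitted relative to DMSO control.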

In assay [2] the target is CCAAT/enhancer-binding protein beta (Homo sapiens) (UniProt P17676). Nature of the assay: ATG_C_EBP_CIS: Attagene CIS-FACTORIAL HepG2 Assay for human CCAAT/Enhancer Binding Protein (C/EBP) beta (AID 2282927). As to conditions: HepG2 Attagene cis-factorial transcription factor reporter; actives raise or lower the signal. The method in brief: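 Following a 24 h incubation with test chemical, transfected HepG2 cells yielded RNA whose reporter transcripts were quantified by RT-PCR and fluorescent capillary electrophoresis, with DMSO serving as baseline for bidirectional fitting.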
Sequence of CCAAT/enhancer-binding protein beta (Homo sapiens) (P17676 whole entry, looked up): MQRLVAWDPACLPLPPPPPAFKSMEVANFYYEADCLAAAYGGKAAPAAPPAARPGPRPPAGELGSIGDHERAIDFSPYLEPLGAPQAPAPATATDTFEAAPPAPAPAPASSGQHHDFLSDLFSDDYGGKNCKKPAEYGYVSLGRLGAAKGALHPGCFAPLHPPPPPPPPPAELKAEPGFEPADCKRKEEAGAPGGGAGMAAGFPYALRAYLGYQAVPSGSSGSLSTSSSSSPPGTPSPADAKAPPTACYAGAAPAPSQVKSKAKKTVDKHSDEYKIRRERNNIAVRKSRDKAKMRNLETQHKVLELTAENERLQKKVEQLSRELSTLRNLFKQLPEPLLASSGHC

Assay [3] is described as follows: ATG_CMV_CIS: Attagene CIS-FACTORIAL HepG2 Assay for human CMV (Internal Marker) (AID 2282928).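 Also: endpoint acts as a background internal control marker rather than a target.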 As to conditions: HepG2 CMV promoter reporter, transcription factor profiling; actives raise or lower the signal. The method in brief:
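Reporter transcripts from transfected HepG2 cells are isolated after 24 h of chemical dosing, reverse-transcribed and amplified. Fragments labeled with 6-FAM are cut with HpaI and quantified by capillary electrophoresis; DMSO defines baseline.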

Assay [4] in a line: ATG_DR4_LXR_CIS: Attagene CIS-FACTORIAL HepG2 Assay for human Liver X Receptor (LXR), DR4 submotif (AID 2282929). The conditions noted are these: HepG2 Attagene DR4 cis-reporter, mRNA transcription; actives raise or lower the signal. In a few lines:
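HepG2 cells transiently transfected with cis-promoter-driven multiplexed reporter units (DR4 element) were dosed for 24 h. Reporter mRNA was quantified by RT-PCR, fluorescent primer extension, HpaI digestion and capillary electrophoresis; bidirectional fitting versus DMSO baseline.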

Assay [5] has as its target Aryl hydrocarbon receptor (Homo sapiens) (UniProt P35869). In words: ATG_Ahr_CIS: Attagene CIS-FACTORIAL HepG2 Assay for human Aryl Hydrocarbon Receptor (Ahr) (AID 2282930). The conditions noted are these: HepG2 AhR cis-factorial reporter transcription; actives raise or lower the signal. The method in brief: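 Values derive from bidirectional fitting against DMSO negative control. Underlying signal: cis-element reporter mRNA in transiently transfected HepG2, harvested 24 h post-dose and measured by RT-PCR plus capillary electrophoresis.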

Assay [6] in a line: ATG_AP_1_CIS: Attagene CIS-FACTORIAL HepG2 Assay for human Activator Protein 1 (AP-1) (AID 2282931). The conditions noted are these: HepG2 Attagene cis-factorial AP-1 reporter mRNA; actives raise or lower the signal. The method in brief:
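HepG2 cells transiently transfected with cis-element-driven multiplex reporter units; 24 h compound exposure. Reporter mRNA quantified by RT-PCR, FAM-labelled fragments resolved by capillary electrophoresis; bidirectional fit versus DMSO baseline.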

Assay [7] can be described thus: ATG_BRE_CIS: Attagene CIS-FACTORIAL HepG2 Assay for human Bone Morphogenetic Protein (BMP) Response Element (BRE) (AID 2282933). As to conditions: HepG2 BMP response element reporter, Attagene transcription factor profiling; actives raise or lower the signal. The method in brief: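 Endogenous transcription factor activity at a BMP response element was monitored in transfected HepG2 cells 24 h after dosing. Fluorescent RT-PCR products were resolved by capillary electrophoresis, and activity was fitted in both directions versus DMSO.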

Assay [8] deals with Retinoic acid receptor alpha (Homo sapiens) (UniProt P10276). In words: ATG_DR5_RAR_CIS: Attagene CIS-FACTORIAL HepG2 Assay for human Retinoic Acid Receptor Alpha (RARE), DR5 submotif (AID 2282934). The conditions noted are these: HepG2 Attagene cis-factorial RARE DR5 reporter, mRNA; actives raise or lower the signal. In a few lines:
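Endpoint fitted in both directions relative to DMSO as negative control. It reflects DR5 cis-element reporter mRNA induction in transiently transfected HepG2 cells, measured 24 h after dosing through RT-PCR and fluorescent capillary electrophoresis.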

A short description of assay [9]: ATG_E_Box_CIS: Attagene CIS-FACTORIAL HepG2 Assay for human Enhancer Box (E-box) (AID 2282936). The conditions noted are these: HepG2 E-box cis-reporter transcription, actives raise or lower the signal. The method in brief:
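Measured 24 h post-dosing in HepG2 cells transfected with multiple cis-regulated reporter units, signal being reporter mRNA induction detected by fluorescent RT-PCR with capillary electrophoresis; gain or loss fitted against DMSO.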

The nature of assay [10]: ATG_M_61_CIS: Attagene CIS-FACTORIAL HepG2 Assay for M61 Transcription Factor (Internal Marker) (AID 2282937). As to conditions: HepG2 Attagene CIS-FACTORIAL M61 internal marker reporter; actives raise or lower the signal. The method in brief: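 HepG2 cells transiently transfected with cis-element-driven multiple reporter transcription units, dosed for 24 h. Reporter mRNA measured by RT-PCR, 6-FAM primer-extension labelling, HpaI digestion and capillary electrophoresis; bidirectional fit versus DMSO baseline.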

Assay [11] is described as follows: ATG_EGR_CIS: Attagene CIS-FACTORIAL HepG2 Assay for human Early Growth Response 1 (EGR1) (AID 2282938). As to conditions: HepG2 Attagene CIS-FACTORIAL EGR reporter mRNA; actives raise or lower the signal. In a few lines: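 HepG2 cells transiently transfected with cis-promoter-driven multiplexed reporter transcription units; reporter mRNA measured 24 h after compound dosing by RT-PCR, 6-FAM primer extension, HpaI digestion and capillary electrophoresis. Bidirectional fit versus DMSO baseline.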

A short description of assay [12]: ATG_M_19_CIS: Attagene CIS-FACTORIAL HepG2 Assay for M19 Transcription Factor (Internal Marker) (AID 2282939). As to conditions: HepG2 Attagene CIS-FACTORIAL M19 internal marker reporter; actives raise or lower the signal. The method in brief: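 Background-control endpoint from a multiplexed HepG2 reporter panel. Cells carrying cis-regulated reporter constructs are treated 24 h, then reporter transcripts are amplified, fluorescently labelled and sized by capillary electrophoresis. DMSO defines baseline.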

Assay [13] is described as follows: ATG_ERE_CIS: Attagene CIS-FACTORIAL HepG2 Assay for Estrogen Response Element (ERE) (AID 2282940). The conditions noted are these: HepG2 ERE cis-reporter, Attagene RNA transcript; actives raise or lower the signal. In a few lines: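 Cells used were human hepatoma HepG2, transfected with multiple reporter transcription units under cis-regulatory promoters. Reporter mRNA, read 24 h post-dosing via fluorescent RT-PCR products on capillary electrophoresis, was fitted bidirectionally relative to DMSO.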

A short description of assay [14]: ATG_Ets_CIS: Attagene CIS-FACTORIAL HepG2 Assay for human Erythroblast Transformation Specific (ETS) (AID 2282941). As to conditions: HepG2 ETS cis-reporter transcription, actives raise or lower the signal. The method in brief: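 Bidirectional fit versus DMSO of reporter mRNA signal, detected by RT-PCR and capillary electrophoresis in HepG2 cells transiently transfected with cis-element reporters and dosed 24 h.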

The target in assay [15] is Hepatocyte nuclear factor 3-beta (Homo sapiens) (UniProt Q9Y261). Nature of the assay: ATG_FoxA2_CIS: Attagene CIS-FACTORIAL HepG2 Assay for human Forkhead box A2 (FOXA2) (AID 2282942). As to conditions: HepG2 cis-reporter transcription factor activity, 24 h; actives raise or lower the signal. In a few lines:
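HepG2 cells transiently transfected with multiple cis-regulated reporter transcription units, dosed for 24 h. Reporter mRNA measured by RT-PCR, 6-FAM labelling, HpaI digestion and capillary electrophoresis; bidirectional fitting against DMSO baseline.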

Assay [16] is described as follows: ATG_FoxO_CIS: Attagene CIS-FACTORIAL HepG2 Assay for human Forkhead box O (FoxO) (AID 2282943). The conditions noted are these: HepG2 Attagene cis-reporter, FoxO element, mRNA; actives raise or lower the signal. The method in brief: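 Values reflect reporter mRNA induction or loss in HepG2 cells 24 h post-dosing, fitted bidirectionally with DMSO as negative control and baseline. Detection used RT-PCR and fluorescence capillary electrophoresis.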

Assay [17] is described as follows: ATG_GATA_CIS: Attagene CIS-FACTORIAL HepG2 Assay for human GATA Binding Protein (AID 2282944). As to conditions: HepG2 GATA cis-element reporter, Attagene multiplex mRNA; actives raise or lower the signal. The method in brief: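 Endogenous transcription factor activity was captured through cis-promoter-driven reporters in transfected HepG2 cells. After 24 h exposure, reporter transcripts were quantified by RT-PCR with fluorescent capillary electrophoresis, and responses fitted both directions against DMSO.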

The nature of assay [18]: ATG_GLI_CIS: Attagene CIS-FACTORIAL HepG2 Assay for human Zinc Finger Protein GLI1 (AID 2282945). The conditions noted are these: HepG2, Attagene cis-factorial reporter mRNA, GLI element; actives raise or lower the signal. In a few lines: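 HepG2 cells transiently transfected with cis-promoter multiplexed reporter units report endogenous transcription factor activity. After 24 h chemical exposure, reporter mRNA was quantified by RT-PCR, 6-FAM labelling, HpaI digestion and capillary electrophoresis, with bidirectional fitting against DMSO.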

Assay [19] is described as follows: ATG_AP_2_CIS: Attagene CIS-FACTORIAL HepG2 Assay for human Activator Protein 2 (AP-2) (AID 2282932). As to conditions: HepG2 AP-2 cis-reporter, Attagene transcription factor profiling; actives raise or lower the signal. The method in brief: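 Assay in transfected HepG2 with promoter-regulated reporters, 24 h incubation after dosing. Signal is reporter mRNA fluorescence (RT-PCR, capillary electrophoresis), analysed for both increases and decreases relative to DMSO controls.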

Assay [20] concerns the target Transcription factor E2F1 (Homo sapiens) (UniProt Q01094). In words: ATG_E2F_CIS: Attagene CIS-FACTORIAL HepG2 Assay for human E2F Transcription Factor 1 (AID 2282935). As to conditions: HepG2 Attagene cis-reporter, E2F reporter RNA transcripts; actives raise or lower the signal. In a few lines: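 In this cis-factorial format, endogenous factor activity drives transfected reporters in HepG2; transcripts collected at 24 h are quantified by fluorescence after RT-PCR and capillary separation.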

Values joined by “and” are separate entries in the source; they are usually repeats but may differ in a detail not shown here. Equal values may be shown once. Some structures have more than one record in an assay (separate samples or runs), and their calls can disagree. Active and inactive are the calls of the source. The calls were made as follows: active = hit-call score of the fitted dose curve at least 0.9, where 1 is the maximum; inactive = score below 0.9.

Sequence of Retinoic acid receptor alpha (Homo sapiens) (P10276 whole entry, looked up): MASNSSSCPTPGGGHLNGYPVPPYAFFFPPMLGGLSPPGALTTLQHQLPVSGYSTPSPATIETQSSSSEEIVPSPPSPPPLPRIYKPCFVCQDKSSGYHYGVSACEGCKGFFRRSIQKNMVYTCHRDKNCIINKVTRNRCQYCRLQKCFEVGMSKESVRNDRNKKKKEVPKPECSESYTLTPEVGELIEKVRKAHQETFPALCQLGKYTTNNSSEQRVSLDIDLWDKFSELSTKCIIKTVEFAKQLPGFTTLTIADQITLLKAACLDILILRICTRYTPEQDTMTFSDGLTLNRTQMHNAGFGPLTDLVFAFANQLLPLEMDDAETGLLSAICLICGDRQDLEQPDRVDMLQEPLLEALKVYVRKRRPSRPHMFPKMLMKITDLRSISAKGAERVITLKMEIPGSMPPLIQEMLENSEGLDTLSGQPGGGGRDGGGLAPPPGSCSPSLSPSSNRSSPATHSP
Sequence of Aryl hydrocarbon receptor (Homo sapiens) (P35869 whole entry, looked up): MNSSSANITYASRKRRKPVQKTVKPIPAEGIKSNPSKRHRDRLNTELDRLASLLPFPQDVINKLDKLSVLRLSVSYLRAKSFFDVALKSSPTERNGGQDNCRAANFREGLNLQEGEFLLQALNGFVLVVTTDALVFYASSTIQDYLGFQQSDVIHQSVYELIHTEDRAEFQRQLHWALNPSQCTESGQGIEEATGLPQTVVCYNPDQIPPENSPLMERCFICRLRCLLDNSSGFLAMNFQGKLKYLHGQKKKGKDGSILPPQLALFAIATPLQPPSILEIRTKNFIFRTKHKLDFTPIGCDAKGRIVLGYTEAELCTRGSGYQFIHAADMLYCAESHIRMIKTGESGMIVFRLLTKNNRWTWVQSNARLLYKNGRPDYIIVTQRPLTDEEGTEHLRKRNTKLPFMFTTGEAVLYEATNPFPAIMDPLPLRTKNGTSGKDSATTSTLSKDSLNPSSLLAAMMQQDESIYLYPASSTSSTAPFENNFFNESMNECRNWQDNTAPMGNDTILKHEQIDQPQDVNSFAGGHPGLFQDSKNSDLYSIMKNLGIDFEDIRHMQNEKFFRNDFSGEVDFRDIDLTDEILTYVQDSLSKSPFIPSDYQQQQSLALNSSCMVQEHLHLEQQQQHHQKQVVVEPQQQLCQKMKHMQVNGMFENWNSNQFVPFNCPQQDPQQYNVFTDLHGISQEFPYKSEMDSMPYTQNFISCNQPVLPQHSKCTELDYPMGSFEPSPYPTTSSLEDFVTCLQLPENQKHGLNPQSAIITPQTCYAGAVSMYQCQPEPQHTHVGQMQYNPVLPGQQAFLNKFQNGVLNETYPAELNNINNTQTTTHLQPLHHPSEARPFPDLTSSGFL
Sequence of Transcription factor E2F1 (Homo sapiens) (Q01094 whole entry, looked up): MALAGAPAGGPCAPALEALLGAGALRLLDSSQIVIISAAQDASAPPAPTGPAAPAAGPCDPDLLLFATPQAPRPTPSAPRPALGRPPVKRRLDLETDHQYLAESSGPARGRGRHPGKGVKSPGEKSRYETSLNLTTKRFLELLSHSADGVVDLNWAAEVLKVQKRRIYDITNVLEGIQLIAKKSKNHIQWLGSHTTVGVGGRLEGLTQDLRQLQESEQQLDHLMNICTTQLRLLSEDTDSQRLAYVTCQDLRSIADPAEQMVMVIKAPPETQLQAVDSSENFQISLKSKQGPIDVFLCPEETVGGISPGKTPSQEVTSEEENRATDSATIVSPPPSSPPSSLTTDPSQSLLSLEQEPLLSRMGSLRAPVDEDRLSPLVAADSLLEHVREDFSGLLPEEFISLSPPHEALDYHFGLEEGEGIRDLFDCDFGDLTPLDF
Sequence of Hepatocyte nuclear factor 3-beta (Homo sapiens) (Q9Y261 whole entry, looked up): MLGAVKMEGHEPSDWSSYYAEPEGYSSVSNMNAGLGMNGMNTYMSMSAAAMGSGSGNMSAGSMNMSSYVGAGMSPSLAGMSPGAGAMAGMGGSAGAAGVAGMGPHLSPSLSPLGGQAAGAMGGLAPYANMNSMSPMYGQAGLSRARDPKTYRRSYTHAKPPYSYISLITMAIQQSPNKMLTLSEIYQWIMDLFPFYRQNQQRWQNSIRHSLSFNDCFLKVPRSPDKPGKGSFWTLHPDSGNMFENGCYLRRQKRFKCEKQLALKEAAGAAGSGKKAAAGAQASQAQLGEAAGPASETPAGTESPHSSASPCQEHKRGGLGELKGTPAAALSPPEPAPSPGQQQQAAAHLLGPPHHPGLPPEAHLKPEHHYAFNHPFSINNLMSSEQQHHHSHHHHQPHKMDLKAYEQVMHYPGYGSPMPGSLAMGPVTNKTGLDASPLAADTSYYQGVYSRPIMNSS

As to `CCCCCCCCCCCCCN1CC(C)OC(C)C1` (centres undefined), the compound was called inactive in [1], in [2], in [4], in assay [5], in [8] and in [9]. Also, the call in [10], in assay [11], in assay [12], in assay [13], in assay [14] and in assay [15] was inactive. Moreover, the call in [16], in assay [17] and in [18] was inactive. Besides, the AC50 in assay [3] was 33.4 µM (active); in [6] it was 50.9 µM (active); in [7], 50 µM (active).

As to `C[C@]12C=CC3=C4CCC(=O)C=C4CC[C@H]3[C@@H]1CC[C@@H]2O`, the AC50 was 68.8 µM (active) in assay [1]; 18 µM (active) in assay [2]; 28.3 µM (active) in [3]; 19.8 µM (active) in assay [4]; 19.8 µM (active) and 26.5 µM (active) and 7.78 µM (active) in assay [19]; 25.3 µM (active) in assay [11]. Moreover, the AC50 in assay [14] was 31.8 µM (active) and 30 µM (active); in assay [16], 30.2 µM (active). Also, the compound was called inactive in assay [1], in [2], in assay [3], in assay [4], in assay [6] and in [19]. In addition, the compound was called inactive in [7], in assay [20], in assay [9], in assay [10], in assay [11] and in [14]. The compound was called inactive in [15], in assay [16], in assay [17] and in assay [18].

In the case of `CC(C)(OOC(C)(C)c1ccccc1)c1ccccc1`, the AC50 was 57.4 µM (active) in assay [1]; 59.3 µM (active) in assay [2]; 48.7 µM (active) in assay [3]; 63.9 µM (active) in [4]; 57.5 µM (active) in assay [6]; 48.5 µM (active) in assay [7]. Moreover, the AC50 is 61.9 µM (active) in [11] and 100 µM (active) in assay [14]. In addition, the result in [5], in [19], in assay [8], in assay [20], in [9] and in [10] was inactive. Besides, the call in assay [15], in assay [16] and in assay [17] was inactive.

Turning to `ClCCOCCCl`, the call in [1], in [2], in assay [3], in assay [4], in [5] and in assay [6] was inactive. The call in assay [7], in assay [8], in assay [9], in assay [10], in assay [11] and in assay [12] was inactive. The outcome in [14], in assay [15], in assay [16] and in [17] was inactive.

Turning to `O=[N+]([O-])c1ccc(Oc2ccc(Cl)cc2Cl)cc1`, the compound was called inactive in [1], in assay [2], in [6], in [19], in assay [20] and in [10]. The result in [14], in [15], in assay [16], in [17] and in assay [18] was inactive. For the same compound, the half-maximal activity concentration (AC50) in [3] was 100 µM (active); in [4], 48.1 µM (active); in [5], 68.6 µM (active); in assay [7], 56.4 µM (active); in [9], 71.5 µM (active); in assay [11], 28.3 µM (active).

As for `CN(C)[C@@H]1C(=O)C(C(N)=O)=C(O)[C@@]2(O)C(=O)C3=C(O)c4c(O)cccc4[C@@](C)(O)[C@H]3C[C@@H]12`, the compound was classed as inactive in [1], in assay [2], in assay [4], in assay [5], in [6] and in [19]. In addition, the compound was called inactive in [7], in assay [20], in assay [9], in [10], in assay [11] and in [14]. The call in assay [15], in assay [16], in assay [17] and in assay [18] was inactive. In assay [3], the concentration at half-maximal activity (AC50) is 137 µM (active).
